D2 ag-1: Beta-Arrestin HTS for Positive Allosteric Modulators of the Human D2 Dopamine Receptor: Agonists; D(2) dopamine receptor (Homo sapiens), P14416; DiscoveRx PathHunter D2 beta-arrestin, luminescence, 90 min; 100% = 57 uM dopamine signal; activation, % (test concentration not listed); hit rate 0.084% among 360,000; AID 624465, 2012; in the data active = activation above about 40%; inconclusive = between about 15% and that limit
Target sequence (P14416 whole entry, looked up): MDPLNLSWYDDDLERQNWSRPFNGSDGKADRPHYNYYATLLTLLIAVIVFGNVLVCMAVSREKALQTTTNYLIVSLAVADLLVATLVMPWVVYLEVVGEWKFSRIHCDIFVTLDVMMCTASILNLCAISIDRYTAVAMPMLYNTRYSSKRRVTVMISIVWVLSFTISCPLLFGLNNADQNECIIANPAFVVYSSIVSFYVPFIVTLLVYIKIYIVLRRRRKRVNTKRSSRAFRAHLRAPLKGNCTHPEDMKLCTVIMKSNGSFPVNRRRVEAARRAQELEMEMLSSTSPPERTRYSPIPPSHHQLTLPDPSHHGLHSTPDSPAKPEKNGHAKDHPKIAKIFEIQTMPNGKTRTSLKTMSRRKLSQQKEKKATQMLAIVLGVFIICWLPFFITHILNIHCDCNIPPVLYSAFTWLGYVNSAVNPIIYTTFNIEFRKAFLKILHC
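DiscoveRx PathHunter D2 beta-arrestin cells (2,100/well) attached overnight, then compound-stimulated 90 min at 37 C in HBSS/10 mM HEPES/0.1% Tween-20 buffer; beta-galactosidase complementation read by luminescence after 1 h at ambient temperature. Dopamine 57 uM final (EC100) as control.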
D2 PAM-1: Beta-Arrestin HTS for Positive Allosteric Modulators of the Human D2 Dopamine Receptor: Potentiators; hit rate 0.23% among 360,000; potentiation, % (concentration not given with the values); DiscoveRx D2 beta-arrestin cells, luminescence, 90 min; 100% = 57 uM dopamine signal; in the data active = potentiation above about 50%; inconclusive = mostly about 30% to 49%
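PathHunter D2 cells, attached overnight at 37 deg C, received compound in DMSO plus dopamine at EC20 (50 nM final) for 90 min at 37 deg C. Beta-arrestin recruitment was read as luminescence after 1 h with detection reagent at ambient temperature.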
D2 ag-2: HTS Assay for Allosteric Agonists of the Human D2 Dopamine Receptor: Primary Screen for Agonists; activation, % at 2 µM; D(2) dopamine receptor (Homo sapiens), P14416; AID 485358, 2010; HEK293 T-REx D2 cells, calcium flux agonist mode; hit rate 0.53% among 340,000;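 active = activation over 3 SD above normal in the single-dose calcium agonist read, cut at about 30% in these data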; also: 0% is about no effect
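In this primary screen, compounds producing a positive calcium signal within 180 s of addition to tetracycline-induced, force-coupled HEK293 Trex D2 cells are flagged; cells are dye-loaded with a no-wash calcium kit beforehand.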
D2 antagonist: HTS Assay for Allosteric Antagonists of the Human D2 Dopamine Receptor: Primary Screen for Antagonists. D(2) dopamine receptor (Homo sapiens), P14416. HEK293 TREx D2 cells, calcium flux, dopamine EC80. inhibition, % at 10 µM. hit rate 2% among 340,000; in the data active = inhibition above about 30%; inactive = below that, where a call was filed; also: 0% is about no effect
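Tetracycline-induced HEK293 TREx cells expressing D2 receptor forced-coupled to calcium signalling, loaded with no-wash calcium dye. Compounds added and calcium flux read 180 s, then dopamine added at EC80 and read a further 180 s.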
D2 PAM-2: HTS Assay for Positive Allosteric Modulators of the Human D2 Dopamine Receptor: Primary Screen for Potentiators; HEK293 T-REx D2, calcium flux, EC20 dopamine potentiation; potentiation, % at 10 µM; hit rate 0.34% among 340,000; AID 485347, 2010;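 active = potentiation over 3 SD above the plate norm, cut at about 30% in these data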; also: 0% is about no effect
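Tetracycline-induced Hek293 Trex D2 cells, force-coupled to calcium, loaded with no-wash calcium dye. Compound added with 180 s kinetic read for agonism, then EC20 dopamine and a further 180 s read for potentiation.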
* marks the source's active call; other numbers are inactive results; ? = inconclusive; / = not tested or not shown. Hits are enriched below; roughly 2.4% of the tested compounds scored in any of these assays.

SMILES	D2 ag-1	D2 PAM-1	D2 ag-2	D2 antagonist	D2 PAM-2
O=C(NCC1c2ccccc2CCN1C(=O)CN1C(=O)c2ccccc2C1=O)C1CCCCC1 (stereo unspecified)	-2	-10	0	30*	-5
N/C(COc1ccc(Cl)cc1Cl)=N\O	-4	-17	1	-7	32*
CCC1CN(C(=O)N2CCC(C(=O)N(C)Cc3ccccc3)CC2)c2ccccc2O1 (stereo unspecified)	/	/	3	/	-9
Cc1nnc(N2CCN(c3ccccc3F)CC2)c2c1nnn2Cc1ccccc1	/	/	/	/	-19
N#Cc1c(NC(=O)CSc2nc(-c3ccco3)cc(C(F)(F)F)n2)sc2c1CCCC2	0	6	0	-5	44*
C/C(=N\NC(=O)c1c[nH]c2ccccc12)c1ccc(C)s1	-2	-12	-1	2	17
C=CCn1c(=O)[nH]c2nc3cc(N=CN(C)C)c(C)cc3nc2c1=O	-4	-11	30*	-6	4
CC(=O)N1CCN(c2csc3ccc(Br)cc3c2=O)CC1	/	/	1	/	-6
COc1ccc(CCC(=O)NCc2ccc3c(c2)CCN3C(=O)c2ccc(C)cc2)cc1	/	/	1	/	-1
OC(CN1CCN(c2cccc(Cl)c2)CC1)c1ccccc1 (stereo unspecified)	3	-28	10	53*	-13
CCOC(=O)C1=C(CC)Nc2ccccc2N=C1NC(=O)Nc1ccccc1OC	-4	-17	-1	51*	-26
CN1CCN(/C(=N\O)c2nonc2N)CC1	-3	-35	0	-5	-7
N#CN=C(c1ccccc1)c1ccccc1	0	-4	1	7	1
Cc1cccc(NC(=O)Cn2nc3c4ccccc4n(Cc4ccccc4)cc-3c2=O)c1	/	/	0	/	1
COc1ccc(C(=O)N/C(=C\c2ccc([N+](=O)[O-])cc2)C(=O)NC(CCSC)C(=O)O)cc1 (stereo unspecified)	0	1	18	35*	-4
Cc1ccc(NC(=O)NCc2ccccn2)cc1	2	-10	-2	59*	4
CC1CCCCN1S(=O)(=O)c1ccc(C(=O)Nc2sccc2C(N)=O)cc1 (stereo unspecified)	4	-2	0	31*	-16
CCN(CC)CCNC(=O)c1ccc(N2CCCCC2)c(NS(=O)(=O)c2ccc(C)cc2)c1	-5	-26	1	56*	-17
CCc1sc(Nc2cccc(Cl)c2C)nc1-c1cc2cccc(OC)c2oc1=O	/	/	0	/	-2
CCOC(=O)C1=CN(Cc2ccc(OC)cc2)C=C(C(=O)OCC)C1c1cccs1	2	1	1	42*	-1
Cc1ccc(/C=N/NC(=O)CSc2nnc(-c3ccc(Cl)cc3)n2-c2ccccc2)o1	?	88*	-1	-19	-1
OCCN1CCN(Cc2cc(Cl)c3cccnc3c2O)CC1	1	-24	0	3	-9
Cc1ccc(NC(=O)COc2ccc3c(c2)CCC3)nc1	-5	-11	-2	2	-6
O=c1[nH]c(=O)c2[nH]c(=S)[nH]c2[nH]1	3	-7	/	/	/
CCN(CC)S(=O)(=O)c1nnc(NC(=O)COc2ccccc2F)s1	/	/	0	/	0
SMILES	D2 ag-1	D2 PAM-1	D2 ag-2	D2 antagonist	D2 PAM-2
CC(=O)c1cccc(NC(=O)c2ccc(CN3CCc4ccccc4C3)cc2)c1	-8	-4	7	19	-32
CC1CCCCN1S(=O)(=O)Cc1ccccc1Cl (stereo unspecified)	0	5	0	9	8
CC(=O)Nc1ccc(NC(=O)C2Cc3ccccc3N2C(=O)c2ccccc2)cc1 (stereo unspecified)	/	/	2	/	-4
COC1CCCCC1NS(=O)(=O)c1ccc(Cl)cc1 (stereo unspecified)	3	-6	-1	31*	-6
O=C(CCN1C(=O)CSc2ccccc21)Nc1ccc(C(F)(F)F)cc1	3	-6	1	88*	-14
O=C1OC(c2ccccc2)(N(Nc2ccccc2)c2ccccc2)c2ccccc21 (stereo unspecified)	2	-15	/	/	/

High-throughput results (PubChem BioAssay)
